Results filed as inconclusive are left out. Active and inactive are the calls of the source. The call rests on the fitted dose curve; in most records, active means well fitted curve in the direction sought with a large enough effect; inconclusive means small, poorly fitted or top-dose-only effect, or another doubt; inactive means no such curve, though single readings can be large; an effect the other way counts as inactive or inconclusive.

Experiment [1] is described as follows: qHTS of pediatric cancer cell lines to identify multiple opportunities for drug repurposing: Primary screen for Rh18 cells (AID 1347102). Further: nearly all actives have a fitted effect of over 65% in size. The gist of the method:
(§1)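 Viability after 48 h compound treatment at 37C, 500-1,000 cells/well, read as ATP luminescence with CellTiter-Glo. Primary screens used 11-point (MIPE, 0.78 nM-46 µM) or 8-point (NPC, 0.59 nM-46 µM) final concentrations; follow-up screens used 11-point dilutions.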
On the technique in general: Quantitative high-throughput screening tests each substance at several concentrations.

Experiment [2] in a line: qHTS of pediatric cancer cell lines to identify multiple opportunities for drug repurposing: Primary screen for OHS-50 cells (AID 1347103). Further: nearly all actives have a fitted effect of over 40% in size. Further: potency means the concentration at half of the fitted maximal effect. The gist of the method:
(§2)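 Cells (500-1,000/well) rested 5 h, then received compounds for 48 h; metabolically active cells were measured by CellTiter-Glo luminescence. Final concentrations spanned up to 46 µM (MIPE, 11-point) or 0.59 nM-46 µM (NPC, 8-point) in primary screens, 11-point in follow-ups.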

Experiment [3] can be described thus: qHTS of pediatric cancer cell lines to identify multiple opportunities for drug repurposing: Primary screen for RD cells (AID 1347104). Further: nearly all actives have a fitted effect of over 55% in size. Further: potency means the concentration at half of the fitted maximal effect. The gist of the method:
(§3)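 Luminescence from CellTiter-Glo served as readout of metabolically active cells after 48 h compound exposure. Titrations: MIPE 11-point, from 0.78 nM; NPC 8-point, from 0.59 nM (final). Concentration-response curves came straight from the primary screen.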

Experiment [4] is described as follows: qHTS of pediatric cancer cell lines to identify multiple opportunities for drug repurposing: Primary screen for MG 63 (6-TG R) cells (AID 1347105). Further: nearly all actives have a fitted effect of over 50% in size. Further: potency means the concentration at half of the fitted maximal effect. A digest of the protocol: as §3
Experiment [5] in a line: qHTS of pediatric cancer cell lines to identify multiple opportunities for drug repurposing: Primary screen for Rh30 cells (AID 1347107). Further: nearly all actives have a fitted effect of over 75% in size. Further: potency means the concentration at half of the fitted maximal effect. The gist of the method: as §1
Experiment [6] in a line: qHTS of pediatric cancer cell lines to identify multiple opportunities for drug repurposing: Primary screen for Rh41 cells (AID 1347108). Further: nearly all actives have a fitted effect of over 70% in size. Further: potency means the concentration at half of the fitted maximal effect.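 On activity change, negative = cytotoxic: luminescence drop marks cytotoxic hits.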 A digest of the protocol:
as §3

Experiment [7] can be described thus: qHTS of pediatric cancer cell lines to identify multiple opportunities for drug repurposing: Primary screen for BT-12 cells (AID 1347101). Further: nearly all actives have a fitted effect of over 25% in size. Further: potency means the concentration at half of the fitted maximal effect. A digest of the protocol:
as §2

The nature of experiment [8]: qHTS of pediatric cancer cell lines to identify multiple opportunities for drug repurposing: Confirmatory screen for NB1643 cells (AID 1347109). Further: nearly all actives have a fitted effect of over 45% in size. Further: potency means the concentration at half of the fitted maximal effect. A digest of the protocol:
as §1

The nature of experiment [9]: qHTS of pediatric cancer cell lines to identify multiple opportunities for drug repurposing: Confirmatory screen for BT-12 cells (AID 1347112). Further: nearly all actives have a fitted effect of over 55% in size. Further: potency means the concentration at half of the fitted maximal effect. A digest of the protocol:
as §1

Experiment [10] is described as follows: qHTS of pediatric cancer cell lines to identify multiple opportunities for drug repurposing: Confirmatory screen for LAN-5 cells (AID 1347113). Further: nearly all actives have a fitted effect of over 65% in size. Further: potency means the concentration at half of the fitted maximal effect. The gist of the method: as §1
Experiment [11] can be described thus: qHTS of pediatric cancer cell lines to identify multiple opportunities for drug repurposing: Confirmatory screen for DAOY cells (AID 1347114). Further: nearly all actives have a fitted effect of over 65% in size. A digest of the protocol: (§4)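 Viability measured as metabolically active cells via CellTiter-Glo luminescence following 48 hours of compound exposure, 11-point dilutions in confirmatory testing. 500-1,000 cells/well plated 5 hours before dosing; controls were DMSO and 2.3 µM bortezomib.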

Experiment [12] can be described thus: qHTS of pediatric cancer cell lines to identify multiple opportunities for drug repurposing: Confirmatory screen for NB-EBc1 cells (AID 1347115). Further: nearly all actives have a fitted effect of over 45% in size. Further: potency means the concentration at half of the fitted maximal effect. The gist of the method: as §1
Experiment [13] in a line: qHTS of pediatric cancer cell lines to identify multiple opportunities for drug repurposing: Confirmatory screen for SJ-GBM2 cells (AID 1347116). Further: nearly all actives have a fitted effect of over 60% in size. A digest of the protocol: as §4
Experiment [14] in a line: qHTS of pediatric cancer cell lines to identify multiple opportunities for drug repurposing: Confirmatory screen for BT-37 cells (AID 1347117). Further: nearly all actives have a fitted effect of over 55% in size. Further: potency means the concentration at half of the fitted maximal effect. Particulars: BT-37 pediatric cancer cells, viability; activity change, negative = cytotoxic: at 45.9 µM (top of the series). A digest of the protocol:
as §1

A short description of experiment [15]: qHTS of pediatric cancer cell lines to identify multiple opportunities for drug repurposing: Confirmatory screen for MG 63 (6-TG R) cells (AID 1347119). Further: nearly all actives have a fitted effect of over 55% in size. Further: potency means the concentration at half of the fitted maximal effect. The gist of the method: as §1
Experiment [16] in a line: qHTS of pediatric cancer cell lines to identify multiple opportunities for drug repurposing: Primary screen for control Hh wild type fibroblast cells (AID 1347106). The gist of the method: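 Cells (500-1,000/well) in growth media were settled 5 h at 37 degrees C, then given compounds for 48 h. Viability was read as CellTiter-Glo luminescence. Primary runs used MIPE at 11 points (0.78 nM-46 µM) and NPC at 8 points (0.59 nM-46 µM); follow-ups used 11 points.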

The nature of experiment [17]: qHTS of pediatric cancer cell lines to identify multiple opportunities for drug repurposing: Confirmatory screen for SK-N-MC cells (AID 1347111).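 Further: cells exposed to compound for 48 h before the readout; nearly all actives have a fitted effect of over 70% in size.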 Further: potency means the concentration at half of the fitted maximal effect. A digest of the protocol: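 SK-N-MC cells at 500-1,000 cells/well in growth media were pre-incubated 5 h, then exposed to compounds at 11-point dilutions for 48 h at 37 degrees C, 5% CO2. Viability was read as CellTiter-Glo luminescence.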

A short description of experiment [18]: qHTS of pediatric cancer cell lines to identify multiple opportunities for drug repurposing: Confirmatory screen for control Hh wild type fibroblast cells (AID 1347121). Further: nearly all actives have a fitted effect of over 70% in size. The gist of the method: as §1
Experiment [19] is described as follows: qHTS of pediatric cancer cell lines to identify multiple opportunities for drug repurposing: Confirmatory screen for TC32 cells (AID 1347118). Further: potency means the concentration at half of the fitted maximal effect; nearly all actives have a fitted effect of over 65% in size. A digest of the protocol: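 qHTS, TC32, 48 h drug treatment, CellTiter-Glo luminescence as a proxy for metabolically active cells; primary top concentration 46 µM (MIPE 11-pt, NPC 8-pt); confirmatory 11-pt.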

With `C[C@@H]1C(=O)O[C@H]2CC34[C@H]5C[C@@H](C(C)(C)C)C36[C@H](OC(=O)[C@@H]6O)O[C@@]4(C(=O)O5)[C@]21O` (stereo not given in full), the Potency entry in experiment [1], in experiment [2], in experiment [3], in experiment [4], in experiment [5] and in experiment [6] was “inactive” each time.

Regarding `Nc1nc2c(c(=O)[nH]1)N(C=O)[C@H](CNc1ccc(C(=O)N[C@@H](CCC(=O)O)C(=O)O)cc1)CN2`, the Potency in experiment [7] was 10.9 µM (active); in experiment [2] it was 27.3 µM (active). Moreover, the Potency result in experiment [5], in experiment [6], in experiment [8], in [9], in experiment [10] and in experiment [11] was “inactive” each time. In addition, the Potency entry in experiment [12], in [13], in experiment [14] and in experiment [15] was “inactive” each time.

Take `O=c1[nH]c(=O)n([C@H]2C[C@@H](O)[C@@H](CO)O2)cc1F`: the Potency is 6.11 µM (active) in experiment [7]; 16.6 µM (active) in [3]; 18.7 µM (active) in experiment [4]; 2.35 µM (active) in experiment [5]; 1.48 µM (active) in experiment [6].

`CC(=O)ON=C1C(c2c(O)[nH]c3cc(Br)ccc23)=Nc2ccccc21`: the Potency in experiment [7] was 19.3 µM (active); in experiment [3] it was 6.62 µM (active); in experiment [6] it was 2.96 µM (active); in experiment [8] it was 16.5 µM (active); in experiment [17], 8.27 µM (active); in experiment [9] it was 18.5 µM (active). Besides, the Potency is 14.7 µM (active) in experiment [10], 16.5 µM (active) in [12], 16.5 µM (active) in experiment [14] and 18.5 µM (active) in experiment [15]. In addition, the Potency entry in experiment [16] and in [18] was “inactive” throughout.

`C=C(C)[C@@H]1CC[C@]2(C(=O)O)CC[C@]3(C)[C@H](CC[C@@H]4[C@@]5(C)CC[C@H](O)C(C)(C)[C@@H]5CC[C@]43C)[C@@H]12`: the Potency result in experiment [7], in experiment [3], in experiment [4], in [16] and in experiment [6] was “inactive” each time.

On to `Cn1c(Nc2ccc(C(F)(F)F)cc2)nc2cc(Oc3ccnc(-c4ncc(C(F)(F)F)[nH]4)c3)ccc21`, for which the Potency in experiment [7] is 8.63 µM (active); in [3], 4.18 µM (active); in experiment [8], 20.8 µM (active); in experiment [17], 7.37 µM (active); in [10], 18.5 µM (active); in experiment [14], 4.65 µM (active). Further, the Potency in experiment [19] is 0.928 µM (active); in [15], 13.1 µM (active). In addition, the Potency result in experiment [5] and in experiment [13] was “inactive” each time.

Take `C[C@]12CCC(=O)C=C1[C@@H]1CC1[C@H]1[C@H]3[C@@H]4C[C@H]4[C@@]4(CCC(=O)O4)[C@@]3(C)CC[C@H]12` (stereo not given in full): the Potency entry in experiment [1], in experiment [3], in experiment [4], in experiment [16], in experiment [5] and in experiment [6] was “inactive” in each case. The Potency in experiment [2] is 19.3 µM (active).

Take `O=C(Nc1ccc(Oc2ccnc3[nH]ccc23)c(F)c1)c1cccn(-c2ccc(F)cc2)c1=O`: the Potency entry in experiment [7], in experiment [3], in experiment [4], in experiment [16], in experiment [5] and in [6] was “inactive” throughout.

`Nc1nc(=O)n([C@H]2C[C@H](O)[C@@H](CO)O2)cc1F`: the Potency result in [1], in [2], in [3], in experiment [4], in experiment [16] and in experiment [5] was “inactive” each time. In [6], the Potency result is “inactive”.

As to `CN1C(C(=O)Nc2ccccn2)=C(O)c2sc(Cl)cc2S1(=O)=O`, the Potency result in experiment [7], in experiment [2] and in [5] was “inactive” each time.

On to `CCN(C(=O)c1c(O)c2c(Cl)cccc2n(C)c1=O)c1ccccc1`, for which the Potency result in experiment [1], in experiment [2], in experiment [3], in [16], in [5] and in experiment [6] was “inactive” in each case.

For the molecule `O=S(=O)(O)CCSSCCS(=O)(=O)O`, the Potency result in [1], in [2], in experiment [3], in experiment [4], in experiment [5] and in [6] was “inactive” throughout. For the same molecule, the Potency entry in [8], in [17], in experiment [9], in [10], in experiment [11] and in experiment [12] was “inactive” throughout. The Potency entry in experiment [13], in experiment [14], in experiment [15] and in experiment [18] was “inactive” each time.

As for `CCCCCCCCCCCC(CC1OC(=O)C1CCCCCC)OC(=O)C(CC(C)C)NC=O` (stereo not given), the Potency result in experiment [7], in experiment [3], in [16], in [5] and in [6] was “inactive” in each case.

For `CC(O)(C#Cc1ccc2c(c1)N(c1nc(N)ncc1Cl)CC2)c1nccs1` (stereo not given), the Potency result in experiment [1], in experiment [5] and in experiment [6] was “inactive” throughout. Also, the Potency in experiment [2] is 24.3 µM (active); in [3], 18.7 µM (active).

For the molecule `COc1ccc2cc([S+]([O-])Cc3ncc(C)c(OC)c3C)nc2c1`, the Potency result in experiment [7], in [3], in experiment [4], in experiment [16], in [5] and in [6] was “inactive” in each case.

In the case of `COc1cc(N2CCC(C(N)=O)CC2)ccc1Nc1nc(N)c(Cl)c(Nc2ccccc2S(=O)(=O)C(C)C)n1`, the Potency result in [7] and in [5] was “inactive” each time. Moreover, the Potency in experiment [2] was 0.0611 µM (active); in [6], 0.59 µM (active).

The record behind these values is PubChem BioAssay (NCATS).
